Test [1] addresses T1, Protein kinase C zeta type (Homo sapiens) (UniProt Q05513).
T1 sequence (whole entry): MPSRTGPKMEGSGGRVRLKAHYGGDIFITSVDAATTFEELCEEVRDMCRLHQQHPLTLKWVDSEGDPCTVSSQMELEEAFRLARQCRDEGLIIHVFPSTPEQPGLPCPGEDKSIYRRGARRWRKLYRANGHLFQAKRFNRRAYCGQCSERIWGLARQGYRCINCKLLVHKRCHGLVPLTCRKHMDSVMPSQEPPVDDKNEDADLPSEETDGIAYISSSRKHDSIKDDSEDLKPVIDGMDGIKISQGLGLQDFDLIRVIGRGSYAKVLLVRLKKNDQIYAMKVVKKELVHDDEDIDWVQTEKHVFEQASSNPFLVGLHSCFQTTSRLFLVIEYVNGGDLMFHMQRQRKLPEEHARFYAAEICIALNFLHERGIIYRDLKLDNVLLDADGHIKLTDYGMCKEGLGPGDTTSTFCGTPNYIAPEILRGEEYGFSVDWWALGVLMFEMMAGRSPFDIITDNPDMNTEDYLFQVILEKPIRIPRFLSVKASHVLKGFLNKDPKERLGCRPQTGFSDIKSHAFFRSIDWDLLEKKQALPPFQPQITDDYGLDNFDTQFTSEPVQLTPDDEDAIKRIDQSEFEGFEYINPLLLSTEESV
Particulars: at 1 µM; call rule not given here.

In test [2] the target is T2, Mitogen-activated protein kinase kinase kinase 5 (Homo sapiens) (UniProt Q99683).
T2 sequence (whole entry): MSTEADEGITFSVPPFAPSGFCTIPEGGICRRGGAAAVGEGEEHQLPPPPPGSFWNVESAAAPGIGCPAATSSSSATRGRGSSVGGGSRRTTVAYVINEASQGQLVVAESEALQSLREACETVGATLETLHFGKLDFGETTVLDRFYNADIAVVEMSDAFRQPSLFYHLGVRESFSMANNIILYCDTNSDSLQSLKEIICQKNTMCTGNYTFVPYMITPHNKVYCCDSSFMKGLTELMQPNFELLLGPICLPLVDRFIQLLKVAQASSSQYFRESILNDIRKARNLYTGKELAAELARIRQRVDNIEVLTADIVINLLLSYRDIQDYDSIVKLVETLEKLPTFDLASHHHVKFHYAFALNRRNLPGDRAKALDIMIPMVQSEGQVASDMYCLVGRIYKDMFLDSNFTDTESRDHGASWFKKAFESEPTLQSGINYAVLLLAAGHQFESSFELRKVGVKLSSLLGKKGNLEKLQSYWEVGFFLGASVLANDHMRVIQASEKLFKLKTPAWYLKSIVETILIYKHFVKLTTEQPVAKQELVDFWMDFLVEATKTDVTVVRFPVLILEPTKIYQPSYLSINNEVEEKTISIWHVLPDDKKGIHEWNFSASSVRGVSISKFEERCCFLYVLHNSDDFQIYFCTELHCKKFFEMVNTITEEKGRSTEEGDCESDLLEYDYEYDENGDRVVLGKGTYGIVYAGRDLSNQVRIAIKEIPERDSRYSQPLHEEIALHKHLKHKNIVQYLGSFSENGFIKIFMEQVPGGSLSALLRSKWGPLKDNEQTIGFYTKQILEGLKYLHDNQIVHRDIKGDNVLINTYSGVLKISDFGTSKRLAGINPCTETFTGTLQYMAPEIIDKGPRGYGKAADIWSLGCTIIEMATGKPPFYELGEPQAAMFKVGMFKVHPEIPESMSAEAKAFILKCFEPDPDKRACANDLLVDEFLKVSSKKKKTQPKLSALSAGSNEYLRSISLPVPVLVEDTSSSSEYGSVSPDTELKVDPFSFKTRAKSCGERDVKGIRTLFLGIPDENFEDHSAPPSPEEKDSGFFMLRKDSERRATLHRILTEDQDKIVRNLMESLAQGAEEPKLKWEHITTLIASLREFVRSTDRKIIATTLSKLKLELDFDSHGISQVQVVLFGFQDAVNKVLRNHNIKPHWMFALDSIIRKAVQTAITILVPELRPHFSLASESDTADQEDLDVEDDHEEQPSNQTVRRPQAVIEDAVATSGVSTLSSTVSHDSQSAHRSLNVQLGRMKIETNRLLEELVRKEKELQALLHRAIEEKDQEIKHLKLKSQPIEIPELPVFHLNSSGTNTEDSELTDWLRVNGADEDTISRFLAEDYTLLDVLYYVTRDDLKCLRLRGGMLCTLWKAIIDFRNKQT
The following applies: at 10 µM.

Test [3] concerns the target Tyrosine-protein kinase ABL1 (Homo sapiens) (UniProt P00519). The following applies: at 1 µM.
Test [4] has the same target. The following applies: at 10 µM.
Test [5] has as its target Tyrosine-protein kinase ABL2 (Homo sapiens) (UniProt P42684). Particulars: at 1 µM.
Test [6] has the same target. Particulars: at 10 µM.
The target of test [7] is T3, Aurora kinase A (Homo sapiens) (UniProt O14965).
T3 sequence (whole entry): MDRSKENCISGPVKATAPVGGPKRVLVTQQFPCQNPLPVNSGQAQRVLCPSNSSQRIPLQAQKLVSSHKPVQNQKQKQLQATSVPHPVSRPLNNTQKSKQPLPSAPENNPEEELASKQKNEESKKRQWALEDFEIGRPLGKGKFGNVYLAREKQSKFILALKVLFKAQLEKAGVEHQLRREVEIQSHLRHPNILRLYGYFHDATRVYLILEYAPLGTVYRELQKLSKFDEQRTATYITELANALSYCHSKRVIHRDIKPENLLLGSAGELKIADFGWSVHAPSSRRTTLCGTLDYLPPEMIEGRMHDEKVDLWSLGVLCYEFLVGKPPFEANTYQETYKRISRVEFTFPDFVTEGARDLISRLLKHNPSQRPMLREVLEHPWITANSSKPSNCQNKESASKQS
Particulars: at 1 µM.

Test [8] deals with T3, Aurora kinase A (Homo sapiens). Particulars: at 10 µM.
For test [9], the target named is Aurora kinase B (Homo sapiens) (UniProt Q96GD4). Particulars: at 1 µM.
Test [10] shares this target. The following applies: at 10 µM.
In test [11] the target is T4, Aurora kinase C (Homo sapiens) (UniProt Q9UQB9).
T4 sequence (whole entry): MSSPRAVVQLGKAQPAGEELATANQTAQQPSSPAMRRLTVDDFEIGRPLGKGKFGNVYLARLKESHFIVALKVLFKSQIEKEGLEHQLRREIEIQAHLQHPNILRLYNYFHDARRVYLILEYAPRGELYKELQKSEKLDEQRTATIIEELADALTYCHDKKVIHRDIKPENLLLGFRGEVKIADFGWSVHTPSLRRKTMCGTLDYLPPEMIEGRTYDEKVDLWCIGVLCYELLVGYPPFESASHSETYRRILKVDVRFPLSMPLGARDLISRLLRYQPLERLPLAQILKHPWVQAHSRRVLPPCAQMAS
The following applies: at 1 µM.

For test [12], the target named is T4, Aurora kinase C (Homo sapiens). The following applies: at 10 µM.
Test [13] concerns the target Tyrosine-protein kinase receptor UFO (Homo sapiens) (UniProt P30530). Particulars: at 1 µM.
Test [14] shares this target. Particulars: at 10 µM.
Test [15] has as its target Protein-tyrosine kinase 6 (Homo sapiens) (UniProt Q13882). Particulars: at 1 µM.
Test [16] has the same target. The following applies: at 10 µM.
In test [17] the target is Tyrosine-protein kinase BTK (Homo sapiens) (UniProt Q06187). Particulars: at 1 µM.
The target is the same in test [18]. The following applies: at 10 µM.
For test [19], the target named is Tyrosine-protein kinase Blk (Homo sapiens) (UniProt P51451). Particulars: at 1 µM.
Test [20] shares this target. The following applies: at 10 µM.

Sequence of Protein-tyrosine kinase 6 (Homo sapiens) (Q13882 whole entry, looked up): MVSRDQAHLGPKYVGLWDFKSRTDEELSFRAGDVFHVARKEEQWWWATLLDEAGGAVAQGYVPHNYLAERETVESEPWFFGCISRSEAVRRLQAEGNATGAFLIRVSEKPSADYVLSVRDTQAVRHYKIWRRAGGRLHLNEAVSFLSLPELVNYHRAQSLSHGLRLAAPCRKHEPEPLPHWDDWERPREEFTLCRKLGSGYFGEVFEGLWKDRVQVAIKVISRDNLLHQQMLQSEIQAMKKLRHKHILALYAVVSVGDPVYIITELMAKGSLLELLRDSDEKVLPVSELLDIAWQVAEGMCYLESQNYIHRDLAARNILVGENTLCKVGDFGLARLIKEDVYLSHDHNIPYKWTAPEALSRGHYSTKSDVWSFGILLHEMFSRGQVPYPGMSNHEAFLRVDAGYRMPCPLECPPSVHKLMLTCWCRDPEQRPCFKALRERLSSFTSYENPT
Sequence of Tyrosine-protein kinase ABL1 (Homo sapiens) (P00519 whole entry): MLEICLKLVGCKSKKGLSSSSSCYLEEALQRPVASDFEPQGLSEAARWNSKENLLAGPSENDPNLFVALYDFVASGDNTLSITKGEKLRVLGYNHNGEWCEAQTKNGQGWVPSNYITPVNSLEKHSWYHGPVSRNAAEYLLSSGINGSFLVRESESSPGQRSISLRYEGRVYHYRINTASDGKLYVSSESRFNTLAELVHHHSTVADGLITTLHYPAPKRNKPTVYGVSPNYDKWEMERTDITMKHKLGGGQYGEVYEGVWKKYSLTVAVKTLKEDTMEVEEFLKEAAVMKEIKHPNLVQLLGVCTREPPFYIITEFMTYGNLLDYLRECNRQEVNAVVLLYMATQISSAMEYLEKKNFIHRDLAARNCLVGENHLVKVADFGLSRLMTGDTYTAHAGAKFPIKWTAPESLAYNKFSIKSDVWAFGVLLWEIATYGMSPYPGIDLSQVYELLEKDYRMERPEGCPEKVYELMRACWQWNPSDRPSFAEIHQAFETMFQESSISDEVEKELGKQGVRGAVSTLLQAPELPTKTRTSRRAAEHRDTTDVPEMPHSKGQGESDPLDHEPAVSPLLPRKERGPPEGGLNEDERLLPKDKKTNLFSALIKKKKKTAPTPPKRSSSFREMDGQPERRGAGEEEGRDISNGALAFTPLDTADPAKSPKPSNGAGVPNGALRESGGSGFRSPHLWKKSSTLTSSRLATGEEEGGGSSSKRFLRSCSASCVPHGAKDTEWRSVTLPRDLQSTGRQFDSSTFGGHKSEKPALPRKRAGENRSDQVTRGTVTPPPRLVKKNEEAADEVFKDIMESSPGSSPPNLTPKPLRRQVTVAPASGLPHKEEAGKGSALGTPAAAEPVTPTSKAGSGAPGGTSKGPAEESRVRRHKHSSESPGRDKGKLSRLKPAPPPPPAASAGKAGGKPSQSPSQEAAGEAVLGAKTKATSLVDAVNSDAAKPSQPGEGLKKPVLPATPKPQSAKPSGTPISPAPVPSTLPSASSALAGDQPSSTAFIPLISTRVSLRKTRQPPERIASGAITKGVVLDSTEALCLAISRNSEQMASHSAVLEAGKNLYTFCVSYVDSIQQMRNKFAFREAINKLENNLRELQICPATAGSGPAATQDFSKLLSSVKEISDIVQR
Sequence of Tyrosine-protein kinase receptor UFO (Homo sapiens) (P30530 whole entry): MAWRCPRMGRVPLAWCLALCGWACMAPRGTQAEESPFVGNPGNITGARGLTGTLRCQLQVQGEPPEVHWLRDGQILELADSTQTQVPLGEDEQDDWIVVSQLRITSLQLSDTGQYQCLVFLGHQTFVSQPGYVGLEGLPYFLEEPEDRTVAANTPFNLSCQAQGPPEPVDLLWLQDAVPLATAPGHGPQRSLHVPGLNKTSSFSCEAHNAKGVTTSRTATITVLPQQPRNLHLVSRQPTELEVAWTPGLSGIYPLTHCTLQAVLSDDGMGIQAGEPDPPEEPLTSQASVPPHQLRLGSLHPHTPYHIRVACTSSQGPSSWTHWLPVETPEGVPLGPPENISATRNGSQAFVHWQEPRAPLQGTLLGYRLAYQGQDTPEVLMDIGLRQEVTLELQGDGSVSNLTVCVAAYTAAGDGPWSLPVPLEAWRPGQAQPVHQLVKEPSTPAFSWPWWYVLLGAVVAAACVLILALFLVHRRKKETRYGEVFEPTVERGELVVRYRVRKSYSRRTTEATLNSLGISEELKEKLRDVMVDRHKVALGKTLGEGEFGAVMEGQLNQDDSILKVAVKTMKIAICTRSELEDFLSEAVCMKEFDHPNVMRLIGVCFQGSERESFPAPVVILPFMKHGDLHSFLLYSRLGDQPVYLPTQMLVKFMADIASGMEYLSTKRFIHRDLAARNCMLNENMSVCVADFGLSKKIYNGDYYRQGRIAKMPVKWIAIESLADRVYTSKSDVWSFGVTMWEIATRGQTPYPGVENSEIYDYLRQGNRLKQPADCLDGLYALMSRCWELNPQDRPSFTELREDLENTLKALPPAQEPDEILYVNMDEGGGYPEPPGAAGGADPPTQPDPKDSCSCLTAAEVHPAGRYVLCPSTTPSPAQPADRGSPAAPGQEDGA
Sequence of Tyrosine-protein kinase Blk (Homo sapiens) (P51451 2-505 limits assumed): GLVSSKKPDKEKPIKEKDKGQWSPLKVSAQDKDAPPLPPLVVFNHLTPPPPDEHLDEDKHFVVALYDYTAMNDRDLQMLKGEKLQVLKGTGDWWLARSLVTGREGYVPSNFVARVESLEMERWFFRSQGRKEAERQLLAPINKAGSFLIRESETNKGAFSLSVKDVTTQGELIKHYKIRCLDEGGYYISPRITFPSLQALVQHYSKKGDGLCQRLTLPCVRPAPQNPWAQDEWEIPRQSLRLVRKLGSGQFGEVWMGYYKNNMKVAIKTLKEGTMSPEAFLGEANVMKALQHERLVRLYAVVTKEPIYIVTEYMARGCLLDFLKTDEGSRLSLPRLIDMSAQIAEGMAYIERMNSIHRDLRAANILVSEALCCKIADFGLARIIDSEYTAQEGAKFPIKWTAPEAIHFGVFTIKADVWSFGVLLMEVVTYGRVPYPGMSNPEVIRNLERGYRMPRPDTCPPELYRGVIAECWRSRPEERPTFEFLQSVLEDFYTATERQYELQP
Sequence of Tyrosine-protein kinase ABL2 (Homo sapiens) (P42684 whole entry): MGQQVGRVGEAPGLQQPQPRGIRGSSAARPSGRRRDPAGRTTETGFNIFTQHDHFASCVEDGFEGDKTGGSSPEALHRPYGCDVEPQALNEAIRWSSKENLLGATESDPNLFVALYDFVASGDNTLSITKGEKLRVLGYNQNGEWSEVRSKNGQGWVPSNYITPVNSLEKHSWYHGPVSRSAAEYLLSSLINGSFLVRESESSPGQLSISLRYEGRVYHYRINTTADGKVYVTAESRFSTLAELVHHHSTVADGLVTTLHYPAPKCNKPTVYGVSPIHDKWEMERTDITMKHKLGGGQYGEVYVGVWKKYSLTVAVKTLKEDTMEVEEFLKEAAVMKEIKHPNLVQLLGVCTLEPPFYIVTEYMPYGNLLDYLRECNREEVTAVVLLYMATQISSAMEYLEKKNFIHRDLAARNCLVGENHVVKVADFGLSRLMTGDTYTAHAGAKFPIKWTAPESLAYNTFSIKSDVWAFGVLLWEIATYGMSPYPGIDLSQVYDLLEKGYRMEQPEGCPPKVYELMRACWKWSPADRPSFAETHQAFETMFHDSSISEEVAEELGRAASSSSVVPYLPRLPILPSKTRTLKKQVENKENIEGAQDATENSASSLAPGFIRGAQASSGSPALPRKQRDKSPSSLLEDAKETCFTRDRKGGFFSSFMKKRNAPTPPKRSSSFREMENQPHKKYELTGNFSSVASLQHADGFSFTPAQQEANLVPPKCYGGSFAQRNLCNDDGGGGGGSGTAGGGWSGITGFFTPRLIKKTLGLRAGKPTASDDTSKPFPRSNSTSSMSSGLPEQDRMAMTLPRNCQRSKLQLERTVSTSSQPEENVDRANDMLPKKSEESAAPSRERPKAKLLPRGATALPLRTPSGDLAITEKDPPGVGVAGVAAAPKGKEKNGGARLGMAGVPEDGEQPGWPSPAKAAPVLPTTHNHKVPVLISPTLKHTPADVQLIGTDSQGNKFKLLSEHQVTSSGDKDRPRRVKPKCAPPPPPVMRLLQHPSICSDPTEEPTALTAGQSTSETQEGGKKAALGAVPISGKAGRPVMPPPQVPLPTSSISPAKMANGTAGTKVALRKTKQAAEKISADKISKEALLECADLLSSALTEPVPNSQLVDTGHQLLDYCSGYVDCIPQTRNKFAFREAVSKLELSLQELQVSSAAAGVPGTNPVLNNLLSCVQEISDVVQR
Sequence of Aurora kinase B (Homo sapiens) (Q96GD4 whole entry): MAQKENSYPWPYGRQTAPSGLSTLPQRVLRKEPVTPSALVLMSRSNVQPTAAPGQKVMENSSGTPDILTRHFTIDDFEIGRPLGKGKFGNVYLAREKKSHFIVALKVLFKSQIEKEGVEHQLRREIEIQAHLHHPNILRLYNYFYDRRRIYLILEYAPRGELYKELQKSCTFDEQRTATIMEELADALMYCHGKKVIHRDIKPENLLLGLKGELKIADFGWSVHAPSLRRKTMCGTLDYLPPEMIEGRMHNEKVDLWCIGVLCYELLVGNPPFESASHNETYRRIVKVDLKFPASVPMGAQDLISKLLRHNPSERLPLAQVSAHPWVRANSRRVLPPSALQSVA

`c1ccc(-c2n[nH]cc2-c2ccnc3ccccc23)nc1`: the residual activity in [1] is 108% (inactive); in test [2], 105%; in [3], 69%; in test [4] it was 14%; in test [5], 64%; in test [6], 18%. In addition, the residual activity amounted to 99% in test [7]; 103% in [8]; 75% in test [9]; 51% in test [10]; 100% in test [11]; 66% in test [12]. Moreover, the residual activity in test [13] amounted to 65%; in test [14] it was 80%; in [15], 93%; in test [16] it was 37%; in [17] it was 102%; in [18], 100%. Also, the figures for the residual activity in [19] and in test [20] were 102% and 59%, respectively.
Take `Nc1cccc(-c2cc3c(Oc4cccc(O)c4)ncnc3[nH]2)c1`: the residual activity in [2] is 95%; in test [3], -6%; in test [4] it was -5%; in test [5], -3%; in test [6] it was -2%; in test [7] it was 28%. Besides, the residual activity in test [8] worked out at 1%; in test [9], 9%; in test [10], 0%; in test [11], 72%; in test [12], 20%; in test [13], 101%. Besides, the residual activity in test [14] is 39%; in test [15], 0%; in [16], 0%; in test [17] it was 21%; in test [18], -1%; in [19], 7%. The residual activity in test [20] worked out at 1%.
As to `Cc1cncc2cccc(S(=O)(=O)N3CCCN(C(=O)CN)C[C@H]3C)c12`, the residual activity in [1] was 88% (inactive); in [2], 87%; in [3], 88%; in test [6] it was 92%; in [7], 64%; in test [8] it was 36%. The residual activity in test [9] was determined as 6%; in test [10] it was 3%; in test [11] it was 5%; in test [12] it was 1%; in test [13], 88%; in test [14] it was 74%. Moreover, the residual activity was determined as 122% in test [19] and 75% in test [20].
Take `COc1cc2ncnc(N3CCN(C(=O)Nc4ccc(Oc5ccccc5)cc4)CC3)c2cc1OC`: the residual activity is 113% (inactive) in test [1]; 67% in [2]; 110% in test [5]; 118% in test [6]; 51% in test [7]; 48% in [8]. In addition, the residual activity in [9] worked out at 15%; in test [10], 7%; in [11] it was 71%; in test [12], 25%; in [13], 71%; in test [14], 60%. Also, the residual activity in test [15] turned out to be 98%; in test [16], 98%; in test [17], 92%; in test [18], 112%; in test [19], 100%; in test [20], 72%.
`c1ccc(-c2n[nH]c3c2oc2ccccc23)cc1`: the residual activity in test [1] was 99% (inactive); in test [2], 90%; in [3], 96%; in test [4] it was 77%; in [5], 115%; in test [6], 93%. The residual activity worked out at 53% in test [7]; 31% in [8]; 39% in [9]; 4% in test [10]; 81% in [13]; 73% in test [14]. Also, the residual activity in test [19] came to 98%; in test [20], 49%.
`CO[C@@H]1[C@H](N(C)C(=O)c2ccccc2)C[C@H]2O[C@]1(C)n1c3ccccc3c3c4c(c5c6ccccc6n2c5c31)C(=O)NC4`: the residual activity in test [1] is 101% (inactive); in [2], 75%; in test [3] it was 89%; in test [5], 77%; in test [6] it was 45%; in test [7] it was -3%. In addition, the residual activity in test [8] is -2%; in test [9], 1%; in [10], 3%; in test [11], 62%; in [12], 20%; in test [13], 14%. The residual activity in [14] amounted to 9%; in test [15] it was 98%; in [16] it was 93%; in test [17], 60%; in test [18] it was 35%; in test [19], 7%. Further, the residual activity in test [20] worked out at 5%.
Consider `CNc1cc2c(Nc3cccc(Br)c3)ncnc2cn1`, for which the residual activity in test [1] was 99% (inactive); in test [2] it was 112%; in test [3], 85%; in [4], 87%; in [5] it was 93%; in test [6], 79%. In addition, the residual activity came to 60% in test [7]; 71% in test [8]; 43% in test [9]; 10% in [10]; 85% in [11]; 64% in [12]. The residual activity in [13] was 75%; in [14] it was 69%; in test [15], 69%; in [16], 53%; in test [17] it was 98%; in [18] it was 83%. Moreover, the residual activity is 103% in test [19] and 65% in [20].

Source of the values: ChEMBL document CHEMBL2218924, “A broad activity screen in support of a chemogenomic map for kinase signalling research and drug discovery” (Biochem J, 2013).
